For seven molecules, outcome and AC50 results are on record in PubChem BioAssay (EPA / NIEHS).

Details in all cases: mRNA level, 48 h; actives raise or lower the signal
Read-out in assay [1]: Cyclin D2 (CCND2), CCND2 (gene 894)
As to the kind of experiment: LTEA_HepaRG_CCND2: Life Technologies and Expression Analysis (LTEA) Assay for Cyclin D2 (CCND2) using HepaRG (AID 2283449).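 Further: CCND2 transcript measured by TaqMan qRT-PCR and normalised to three housekeeping genes.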 The method, boiled down: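 In this HepaRG study, an eight-point concentration series (max 100 uM, 0.5% DMSO) is applied for 48 h. CCND2 mRNA change is derived by qRT-PCR normalised to ACTB, GAPDH and POLR2A.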

Read-out in assay [2]: Cyclin Dependent Kinase Inhibitor 1A (CDKN1A), CDKN1A (gene 1026)
In words: LTEA_HepaRG_CDKN1A: Life Technologies and Expression Analysis (LTEA) Assay for Cyclin Dependent Kinase Inhibitor 1A (CDKN1A) using HepaRG (AID 2283450). The method, boiled down: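 Read-out is CDKN1A mRNA by TaqMan qRT-PCR, normalized to three housekeeping genes and fitted in both directions against the DMSO baseline. Human HepaRG cells were treated 48 h with test chemicals up to 100 uM in half-log steps, 0.5% DMSO.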

Read-out in assay [3]: Cyclin D1 (CCND1), CCND1 (gene 595)
In words: LTEA_HepaRG_CCND1: Life Technologies and Expression Analysis (LTEA) Assay for Cyclin D1 (CCND1) using HepaRG (AID 2283451). The method, boiled down:
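HepaRG plated 48 h, medium switched to serum-free induction medium, chemicals added in duplicate (top 100 uM, half-log steps, 0.5% DMSO) for 48 h, cells lysed, RNA measured by TaqMan qRT-PCR.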

Read-out in assay [4]: catalase (CAT), CAT (gene 847)
In words: LTEA_HepaRG_CAT: Life Technologies and Expression Analysis (LTEA) Assay for catalase (CAT) using HepaRG (AID 2283452). An outline of the steps:
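Differentiated HepaRG cells in serum-free induction medium were dosed 48 h in duplicate, eight half-log concentrations from 100 uM in 0.5% DMSO. Transcript measured by TaqMan qRT-PCR, normalised to ACTB/GAPDH/POLR2A, fitted bidirectionally against DMSO.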

Read-out in assay [5]: flavin-containing dimethylaniline monooxygenases 3 (FMO3), FMO3 (gene 2328)
In words: LTEA_HepaRG_FMO3: Life Technologies and Expression Analysis (LTEA) Assay for flavin-containing dimethylaniline monooxygenases 3 (FMO3) using HepaRG (AID 2283453). The method, boiled down:
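FMO3 transcript quantified by TaqMan qRT-PCR against three housekeeping genes after 48 h chemical exposure of HepaRG cells. Eight-point half-log series, top 100 uM, 0.5% DMSO vehicle; phenobarbital 1mM induction control; up- or down-regulation fitted.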

Read-out in assay [6]: Cytochrome P450 (CYP1A1), CYP1A1 (gene 1543)
In words: LTEA_HepaRG_CYP1A1: Life Technologies and Expression Analysis (LTEA) Assay for Cytochrome P450 (CYP1A1) using HepaRG (AID 2283454). The method, boiled down: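 HepaRG, 48 h post-plating switched to serum-free induction medium; 8-pt conc-response (top 100 uM, half-log, 0.5% DMSO), duplicates, 48 h. Lysis in RLT, TaqMan qRT-PCR for CYP1A1; gain or loss vs DMSO.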

Read-out in assay [7]: CFLAR gene, CFLAR (gene 8837)
In words: LTEA_HepaRG_CFLAR: Life Technologies and Expression Analysis (LTEA) Assay for CFLAR gene using HepaRG (AID 2283455). An outline of the steps: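 Gain- or loss-of-signal changes in CFLAR transcript were fitted bidirectionally relative to 0.5% DMSO. Cells (HepaRG, duplicate wells) were dosed for 48 h across eight half-log concentrations topping at 100 uM; quantitation by TaqMan qRT-PCR.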

Read-out in assay [8]: Forkhead box O1 (FOXO1), FOXO1 (gene 2308)
As to the kind of experiment: LTEA_HepaRG_FOXO1: Life Technologies and Expression Analysis (LTEA) Assay for Forkhead box O1 (FOXO1) using HepaRG (AID 2283456). An outline of the steps:
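Using one lot of HepaRG hepatic cells kept in 0.5% DMSO, the team applied test chemicals in duplicate, half-log dilutions from 100 uM, for 48 h. Expression, normalised to ACTB/GAPDH/POLR2A, was compared with vehicle in either direction.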

Read-out in assay [9]: growth arrest and DNA damage 45 (GADD45A), GADD45A (gene 1647)
As to the kind of experiment: LTEA_HepaRG_GADD45A: Life Technologies and Expression Analysis (LTEA) Assay for growth arrest and DNA damage 45 (GADD45A) using HepaRG (AID 2283458). The method, boiled down: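 Transcript induction or loss, quantified by TaqMan qRT-PCR against three housekeeping genes, is the read-out. HepaRG cells received chemicals for 48 h across eight half-log concentrations from 100 uM in 0.5% DMSO; gain and loss fitted relative to DMSO.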

Read-out in assay [10]: Forkhead box O3 (FOXO3), FOXO3 (gene 2309)
As to the kind of experiment: LTEA_HepaRG_FOXO3: Life Technologies and Expression Analysis (LTEA) Assay for Forkhead box O3 (FOXO3) using HepaRG (AID 2283459). An outline of the steps: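 Gene-expression endpoint: FOXO3 transcript level by qRT-PCR in HepaRG cultures treated 48 h with chemicals up to 100 uM (half-log, 0.5% DMSO vehicle).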

Read-out in assay [11]: ABC Transporter (ABCB1), ABCB1 (gene 5243)
In words: LTEA_HepaRG_ABCB1: Life Technologies and Expression Analysis (LTEA) Assay for ABC Transporter (ABCB1) using HepaRG (AID 2283460). An outline of the steps: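 Human liver HepaRG line treated 48 h with up to 100 uM compound (eight half-log points, 0.5% DMSO); ABCB1 mRNA change fitted bidirectionally against DMSO controls.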

Read-out in assay [12]: growth arrest and DNA damage 45 (GADD45B), GADD45B (gene 4616)
As to the kind of experiment: LTEA_HepaRG_GADD45B: Life Technologies and Expression Analysis (LTEA) Assay for growth arrest and DNA damage 45 (GADD45B) using HepaRG (AID 2283461). The method, boiled down: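 HepaRG, ~100,000 cells/well, 48 h plating; serum-free induction medium; cpd 100 uM top, half-log x8, 0.5% DMSO, duplicate, 48 h; lysis in RLT, RNA isolation, qRT-PCR; norm ACTB/GAPDH/POLR2A; bidirectional fit vs DMSO.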

Read-out in assay [13]: ABC Transporter (ABCC3), ABCC3 (gene 8714)
In words: LTEA_HepaRG_ABCC3: Life Technologies and Expression Analysis (LTEA) Assay for ABC Transporter (ABCC3) using HepaRG (AID 2283462). An outline of the steps:
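Human HepaRG, 48 h dosing, 8-pt half-log series from 100 uM, 0.5% DMSO vehicle, duplicates. ABCC3 mRNA by TaqMan qRT-PCR, housekeeping-normalized; bidirectional curve fit vs DMSO.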

Read-out in assay [14]: ABC Transporter (ABCB11), ABCB11 (gene 8647)
In words: LTEA_HepaRG_ABCB11: Life Technologies and Expression Analysis (LTEA) Assay for ABC Transporter (ABCB11) using HepaRG (AID 2283463). An outline of the steps: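 Using HepaRG cultures held in 0.5% DMSO, chemicals were tested at half-log dilutions from 100 uM for 48 h. Induction or suppression of ABCB11 mRNA, normalized to ACTB, GAPDH and POLR2A, was fitted bidirectionally against vehicle.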

Read-out in assay [15]: ABC Transporter (ABCC2), ABCC2 (gene 1244)
As to the kind of experiment: LTEA_HepaRG_ABCC2: Life Technologies and Expression Analysis (LTEA) Assay for ABC Transporter (ABCC2) using HepaRG (AID 2283464). The method, boiled down:
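HepaRG, 48 h post-plating; serum-free induction medium; cpd 8-pt, 100 uM top, half-log, 0.5% DMSO, duplicate, 48 h. Readout: ABCC2 mRNA by qRT-PCR, norm. ACTB/GAPDH/POLR2A. Bidirectional fit vs DMSO baseline.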

Read-out in assay [16]: Broad substrate specificity ATP-binding cassette transporter ABCG2 (Homo sapiens) (UniProt Q9UNQ0)
As to the kind of experiment: LTEA_HepaRG_ABCG2: Life Technologies and Expression Analysis (LTEA) Assay for ABC Transporter (ABCG2) using HepaRG (AID 2283465). An outline of the steps: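 Gene expression of ABCG2 in HepaRG liver cells is quantified by qRT-PCR following 48 h exposure across an eight-point series topping at 100 uM. Values come from bidirectional fitting relative to DMSO vehicle.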

Read-out in assay [17]: ATP-citrate lyase (ACLY), ACLY (gene 47)
As to the kind of experiment: LTEA_HepaRG_ACLY: Life Technologies and Expression Analysis (LTEA) Assay for ATP-citrate lyase (ACLY) using HepaRG (AID 2283466). The method, boiled down:
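ACLY expression changes in human HepaRG liver cells are quantified by qRT-PCR after 48 h exposure to test chemicals (maximum 100 uM, half-log steps). Values are fitted in both directions relative to 0.5% DMSO vehicle.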

Read-out in assay [18]: Peroxisomal acyl-coenzyme A oxidase 1 (ACOX1) gene, ACOX1 (gene 51)
As to the kind of experiment: LTEA_HepaRG_ACOX1: Life Technologies and Expression Analysis (LTEA) Assay for Peroxisomal acyl-coenzyme A oxidase 1 (ACOX1) gene using HepaRG (AID 2283467). The method, boiled down:
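Human HepaRG hepatic cultures, 48 h treatment with test chemicals up to 100 uM. ACOX1 expression read by qRT-PCR relative to 0.5% DMSO vehicle.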

Read-out in assay [19]: Alkaline Phosphatase, Placental (ALPP) gene, ALPP (gene 250)
In words: LTEA_HepaRG_ALPP: Life Technologies and Expression Analysis (LTEA) Assay for Alkaline Phosphatase, Placental (ALPP) gene using HepaRG (AID 2283468). An outline of the steps:
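HepaRG, 48 h plating then 48 h dosing, serum-free induction medium, 0.5% DMSO. 8 conc, half-log, max 100 uM, duplicates. Endpoint: ALPP transcript by qRT-PCR, housekeeping-normalized; gain or loss fitted vs DMSO.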

Calls of active or inactive are those of the source. How the source made its calls: active means hit-call score of the fitted dose curve at least 0.9, where 1 is the maximum; inactive means score below 0.9.

Sequence of Broad substrate specificity ATP-binding cassette transporter ABCG2 (Homo sapiens) (Q9UNQ0 whole entry, looked up): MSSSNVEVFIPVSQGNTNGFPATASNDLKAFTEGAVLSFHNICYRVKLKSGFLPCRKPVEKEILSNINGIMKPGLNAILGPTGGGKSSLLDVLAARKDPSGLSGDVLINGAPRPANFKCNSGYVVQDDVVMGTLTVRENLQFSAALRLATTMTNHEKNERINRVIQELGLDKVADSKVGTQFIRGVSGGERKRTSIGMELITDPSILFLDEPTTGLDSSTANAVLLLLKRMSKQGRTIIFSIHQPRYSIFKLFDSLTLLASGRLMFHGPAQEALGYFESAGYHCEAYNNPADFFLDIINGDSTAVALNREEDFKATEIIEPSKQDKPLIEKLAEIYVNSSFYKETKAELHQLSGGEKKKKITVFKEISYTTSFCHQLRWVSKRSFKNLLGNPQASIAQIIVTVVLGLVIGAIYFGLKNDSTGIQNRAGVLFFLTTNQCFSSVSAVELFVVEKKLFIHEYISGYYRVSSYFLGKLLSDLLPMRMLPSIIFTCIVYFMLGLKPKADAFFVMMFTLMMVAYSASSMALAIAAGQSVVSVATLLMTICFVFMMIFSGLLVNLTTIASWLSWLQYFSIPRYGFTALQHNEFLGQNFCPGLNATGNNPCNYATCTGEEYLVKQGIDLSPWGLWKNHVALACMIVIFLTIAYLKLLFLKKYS

As to `FC(F)(F)C(F)(F)C(F)(F)C(F)(F)C(F)(F)C(F)(F)CCI`, the molecule was called inactive in assay [1], in [2], in assay [3], in [4], in assay [5] and in [6]. Besides, the molecule was called inactive in assay [7], in assay [8], in assay [9], in assay [10], in assay [11] and in assay [12]. Also, the molecule was called inactive in [13], in assay [14], in assay [15], in [16], in assay [17] and in [18]. Also, the molecule was classed as inactive in assay [19].
One may read the AC50 as the concentration at which the activity in the assay is half-maximal. On to `CCCCCCCCCCCC(=O)OC`, for which the molecule was called inactive in [1], in [2], in [3], in assay [4], in [5] and in [7]. Besides, the outcome in [8], in [9], in [10], in [12], in assay [13] and in assay [14] was inactive. Also, the result in assay [15], in assay [16], in [17], in assay [18] and in assay [19] was inactive. For the same molecule, in [6], the AC50 was 60.3 µM (active).
For `CCCCCCCCCCCCCCCC`, the molecule was classed as inactive in assay [1], in [2], in [3], in assay [4], in [5] and in [7]. In addition, the molecule was classed as inactive in assay [8], in assay [10], in assay [11], in assay [12], in [13] and in assay [14]. Moreover, the call in [15], in assay [16], in [17], in assay [18] and in assay [19] was inactive. Besides, in [6], the AC50 was 50 µM (active).
Turning to `CCCCCCCCCCCCCCCCCC(=O)O`, the result in assay [1], in assay [2], in assay [3], in [4], in [5] and in assay [7] was inactive. The call in [8], in assay [9], in [10], in assay [12], in assay [13] and in assay [14] was inactive. Further, the outcome in [15], in assay [16], in [17], in assay [18] and in assay [19] was inactive. In addition, in [6], the AC50 was 50 µM (active).
As for `CC1(C)NC(=O)NC1=O`, the molecule was called inactive in assay [1], in assay [2], in assay [3], in assay [4], in assay [5] and in assay [6]. In addition, the call in [7], in assay [8], in [9], in [10], in assay [12] and in assay [13] was inactive. The molecule was classed as inactive in assay [14], in assay [15], in [16], in [17], in assay [18] and in assay [19].
Turning to `CCCc1cc(=O)[nH]c(=S)[nH]1`, the outcome in [1], in assay [2], in assay [3], in assay [4], in assay [5] and in [7] was inactive. The molecule was classed as inactive in [8], in assay [9], in assay [10], in assay [12], in assay [13] and in [14]. Besides, the result in assay [15], in assay [16], in assay [17], in [18] and in assay [19] was inactive. Besides, the AC50 in assay [6] was 50 µM (active).
Turning to `CC(=O)OCCOCCOCCOC(C)=O`, the result in [1], in assay [2], in assay [3], in assay [4], in assay [5] and in [6] was inactive. Also, the result in assay [7], in assay [8], in assay [9], in assay [10], in assay [11] and in [12] was inactive. Besides, the molecule was classed as inactive in [13], in assay [14], in [15], in [16], in assay [17] and in [18]. Besides, in [19], the outcome was inactive.
